This passage reports AC50 and outcome results from PubChem BioAssay (EPA / NIEHS).

Each structure is given as a SMILES string. Several values for one entry are separate records, joined by “and”; a condition that tells them apart may be missing. Identical values can stand only once. Records with an inconclusive call do not appear. Activity calls are given as the source filed them. The calls were made as follows: active = hit-call score of the fitted dose curve at least 0.9, where 1 is the maximum; inconclusive = response in the unintended direction; inactive = score below 0.9.

The assay can be described thus: TOX21_p53_BLA_p3_viability: Viability Assessment in the Tox21 HCT-116 p53 Agonism Beta-lactamase Assay, Phase 3 (AID 2283593).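 Also: cells exposed to compound for 16 h before reading.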 The text has this: TOX21_p53_BLA_p3 is a cell-based, single-readout assay that uses HCT116, a human intestinal cell line, […] in a 1536-well plate.TOX21_p53_BLA_p3_viability is an assay readout measuring cellular ATP content and detected with CellTiter-Glo Luciferase-coupled ATP quantitation.TOX21_p53_BLA_p3_viability used a type of viability reporter where loss-of-signal activity can be used to understand changes in the cell viability. Furthermore, this assay endpoint can be referred to as a secondary readout, because this assay has produced multiple assay endpoints where this one serves a viability function. To generalize the intended target to other relatable targets, this assay endpoint is annotated to the cell cycle intended target family, where the subfamily is cytotoxicity.
Thawing Method: Place 14 mL of pre-warmed thaw medium into a 15 mL of conical tub. Remove the vial of cells to be thawed from liquid nitrogen and thaw rapidly by placing at 37C in a water bath with gentle agitation for 1-2 minutes. Decontaminate the vial by wiping with 70% ethanol before opening in a biological safety cabinet. Transfer the vial contents drop-wise into 14 mL of thaw medium in a sterile 15-mL conical tub. Centrifuge cells at 900 rpm for 4 minutes and resuspend in thaw medium. Transfer contents to the T75 tissue culture flask containing Thaw Medium and place flask in a humidified 37C/5% CO2 incubator. Switch to growth medium at first passage.Propagation Method: Aspirate medium, rinse once in DPBS, add 0.25% Trypsin/EDTA and swirl to coat the cell evenly. Add an equal volume of Growth Medium to inactivate Trypsin after 2-3 minutes incubation at 37C. Centrifuge cells at 900 rpm for 4 minutes and resuspend in growth medium. Cell should be passage or fed at least twice a week.Assay Protocol: Harvest cells from culture in growth medium and resuspend in assay medium. 2.2 Dispense 4000 cells/5 uL/well into 1536-well black/clear bottom plates using a Multidrop dispenser. After the cells were incubated at 37C for 5 hours, 23 nL of compounds dissolved in DMSO were transferred to the assay plate by a PinTool resulting in a 217-fold dilution. Incubate the plates for 16 hours at 37C, 5% CO2. Add 1 uL of 6X LiveBLAzer FRET B/G (CCF4-AM) Substrate Mixture to each well using a BioRAPTR dispenser and incubate the plates at room temperature for 2 hours. Measure fluorescence intensity at 460 and 530 nm emission and 405 nm excitation by an Envision detector. Data is expressed as the ratio of 460nm/530nm emissions. Add 4 uL of Cell-titer Glo to each well using BioRAPTR and incubate the plates at room temperature for […]. For cell viability readout that measures cytotoxicity, 4 ul/well of CellTiter-Glo reagent was added into the assay plates using a Flying Reagent Dispenser. After 30 min incubation at room temperature, the luminescence intensity in the plates was measured using a ViewLux plate reader.
As a reminder, the AC50 is the midpoint of the concentration-response curve, whichever way the signal moves. Turning to `CC/C(=C(\c1ccccc1)c1ccc(OCCN(C)C)cc1)c1ccccc1`, the AC50 was 74.8 µM (active) [middle of 5 runs].
For `CC(C)Cc1ccc(C(C)C(=O)O)cc1` (stereo not given), the compound was called inactive.
On the same count and under the same terms, the same measure for `CC(C)(C)C1CCC(O)CC1` (stereo not given): “inactive”.
The same measure, in the same setting: as for `CCO[Si](CC)(OCC)OCC`, the entry is “inactive”; as for `CCCCC1CCCCC(=O)O1` (stereo not given), “inactive”; as for `COC(=O)c1ccc(C(=O)OC)cc1`, “inactive”.
As for `CCCCOCCOCCOCCO`, the compound was called inactive.
For `CC(C)Cc1ccccc1`, the result was inactive.
Consider `Cc1cc(O)c2c(c1)C(=O)c1cc(O)cc(O)c1C2=O`, for which the compound was classed as inactive.
As for `O=C(c1ccc(OCCN2CCCCC2)cc1)c1c(-c2ccc(O)cc2)sc2cc(O)ccc12`, the AC50 was 69.8 µM (active) and 74.5 µM (active) and 35.6 µM (active).
For `CC(O)CNCC(C)O` (stereo not given), the call was inactive.
With `N=C1N=C(N)c2ccccc21`, the AC50 is 13.6 µM (active).
In the case of `CC(C)CCCC(C)(C)O`, the compound was classed as inactive.
The same measure, in the same setting: as for `CC1=CCC(=C(C)C)CC1`, the entry is “inactive”; as for `O=S1(=O)CC=CC1`, “inactive”.
For `O=C(O)c1ccco1`, the compound was classed as inactive.
On the same count and under the same terms, as for `CCCCCCCC(=O)N(C)C`, the entry is “inactive”; as for `c1ccc2scnc2c1`, “inactive”; as for `CCCCCCCCCC(=O)OCC`, “inactive”.
The same measure, in the same setting: as for `CCOC(=O)C=Cc1ccccc1`, the entry is “inactive”; as for `CC(C)=CC(=O)O`, “inactive”; as for `NC(=O)NC(N)=O`, “inactive”.
Same read-out and setting: the same measure for `CCCCCC1C(=O)CCC1CC(=O)OC` (stereo not given): “inactive”.
As for `CCCCCC(=O)O[C@]1(C(C)=O)CC[C@H]2[C@@H]3CCC4=CC(=O)CC[C@]4(C)[C@H]3CC[C@@]21C`, the result was inactive.
The same measure, in the same setting: as for `CCC(C)(C)C1CCC(OC)CC1` (stereo not given), the entry is “inactive”.
Same read-out and setting: the same measure for `O=S(=O)(O)c1cc(S(=O)(=O)O)c2c(N=Nc3ccccc3)c(O)ccc2c1`: “inactive”.
The same measure, in the same setting: as for `CCCc1ccc(O)cc1`, the entry is “inactive”; as for `CCCCN(CCO)CCO`, “inactive”.
On to `c1ccc(OCCOc2ccccc2)cc1`, for which the compound was called inactive.
The same measure, in the same setting: the same measure for `CC(=O)OC(C)(C)C`: “inactive”; for `C=CCS(=O)(=O)O`: “inactive”.
Regarding `CCCCCCCCCCCCS`, the result was inactive.
On the same count and under the same terms, as for `CC1=CCC(C(C)(C)O)CC1` (stereo not given), the entry is “inactive”.
`O=S1(=O)CC(Cl)(Cl)C(Cl)(Cl)C1`: the AC50 is 24.9 µM (active).
For the compound `COC(=O)c1cccc(C(=O)OC)c1`, the call was inactive.
Take `Cc1cc(N)n(-c2ccccc2)n1`: the compound was classed as inactive.
The same measure, in the same setting: the same measure for `Cc1ccncc1`: “inactive”; for `NCCCOCCOCCOCCCN`: “inactive”; for `NC(=O)c1cccnc1`: “inactive”.
As for `C=C(C)C(N)=O`, the compound was classed as inactive.
